Results published in PubChem BioAssay.
Activity calls are given as the source filed them. Rule as the data show it, unless noted: active = inhibition above about 30%; inactive = the rest.

The molecules below were run against Nuclear receptor coactivator 3 (Homo sapiens) (UniProt Q9Y6Q9) (assay: SRC3 coactivator transcriptional activity inhibitors, confirmation, cell-based, luminescence, quadruplicate (AID 588792;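 active = mean inhibition over 43.08%, the solvent-only control mean plus 3 SD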;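 also: 0% = DMSO treated cells and 100% = gossypol at 36 µM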)). Details: HEK293 GAL4-SRC3 luciferase reporter, at 3.6 µM, active compounds read high.
Nuclear receptor coactivator 3 (Homo sapiens), sequence (Q9Y6Q9 whole entry, looked up, the tested form may be a part): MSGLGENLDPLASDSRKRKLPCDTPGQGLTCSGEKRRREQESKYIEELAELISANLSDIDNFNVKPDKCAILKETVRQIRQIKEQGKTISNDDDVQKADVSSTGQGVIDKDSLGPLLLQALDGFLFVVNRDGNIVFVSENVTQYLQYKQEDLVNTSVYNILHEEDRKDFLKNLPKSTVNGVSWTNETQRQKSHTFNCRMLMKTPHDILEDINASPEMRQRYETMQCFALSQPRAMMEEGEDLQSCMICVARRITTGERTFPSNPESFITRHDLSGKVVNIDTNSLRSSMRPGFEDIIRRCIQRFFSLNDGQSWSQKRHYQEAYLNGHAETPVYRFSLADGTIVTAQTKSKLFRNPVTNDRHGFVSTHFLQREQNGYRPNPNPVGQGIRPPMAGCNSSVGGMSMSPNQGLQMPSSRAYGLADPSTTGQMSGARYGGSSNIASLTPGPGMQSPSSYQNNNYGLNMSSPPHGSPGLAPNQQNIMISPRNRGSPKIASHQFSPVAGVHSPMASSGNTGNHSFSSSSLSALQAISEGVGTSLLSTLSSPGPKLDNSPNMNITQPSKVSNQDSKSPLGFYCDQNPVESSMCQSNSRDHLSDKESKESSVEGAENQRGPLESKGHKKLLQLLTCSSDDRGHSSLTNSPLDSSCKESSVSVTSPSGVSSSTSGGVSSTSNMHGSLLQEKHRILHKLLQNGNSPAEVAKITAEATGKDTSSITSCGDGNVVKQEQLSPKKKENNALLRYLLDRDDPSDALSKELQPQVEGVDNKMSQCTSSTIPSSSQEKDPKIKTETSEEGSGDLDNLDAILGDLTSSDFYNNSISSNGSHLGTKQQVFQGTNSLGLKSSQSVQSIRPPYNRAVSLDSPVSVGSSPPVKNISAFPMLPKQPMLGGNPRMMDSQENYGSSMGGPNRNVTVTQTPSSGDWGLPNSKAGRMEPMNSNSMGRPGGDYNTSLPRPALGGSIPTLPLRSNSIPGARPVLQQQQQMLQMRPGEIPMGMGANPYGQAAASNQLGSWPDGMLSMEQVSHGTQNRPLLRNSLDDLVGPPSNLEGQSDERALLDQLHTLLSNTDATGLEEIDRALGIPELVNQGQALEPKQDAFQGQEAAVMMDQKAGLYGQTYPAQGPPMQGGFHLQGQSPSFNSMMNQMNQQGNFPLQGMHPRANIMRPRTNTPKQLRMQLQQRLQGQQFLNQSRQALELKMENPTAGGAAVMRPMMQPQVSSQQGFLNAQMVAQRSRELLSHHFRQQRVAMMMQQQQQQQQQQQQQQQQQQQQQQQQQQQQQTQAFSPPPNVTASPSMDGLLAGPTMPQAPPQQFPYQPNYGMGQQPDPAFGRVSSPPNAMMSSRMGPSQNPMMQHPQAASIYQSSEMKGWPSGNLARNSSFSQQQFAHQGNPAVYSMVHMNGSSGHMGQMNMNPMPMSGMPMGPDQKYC

Structure (SMILES)	inhibition
CCCOc1cccc(C(=O)Nc2cc(NC(=O)c3ccco3)ccc2OC)c1	10.8% (inactive)
CCOC(=O)N1CCC(NC(=O)C2CCCN(Cc3nc(-c4ccc(CC)cc4)oc3C)C2)CC1 (stereo not given)	18.7% (inactive)
Cc1cccc(N2C(=O)c3cccnc3C2=O)c1	3.71% (inactive)
Cc1ccc(S(=O)(=O)Nc2ccc3c(c2)OCCO3)cc1C	24.1% (inactive)
CCCCc1nc2ccccc2c(N)c1CCC (tested in a mixture with another compound)	8.62% (inactive)
COc1cccc(/C=N/Nc2ncnc(Cl)c2N)c1O	78.1% (active)
CCCn1c(C)cc(C(=O)COc2ccc(C)nc2[N+](=O)[O-])c1C	11.3% (inactive)
CC1(C)CC(=O)C=C(C#CC2(O)CCCCC2)C1	19% (inactive)
O=C(NCc1ccc(Cl)cc1)c1cccc(NC(=O)c2ccccc2)c1	-5.52% (inactive)
CCn1cc(C(=O)NCc2ccccn2)c(=O)c2cc(F)c(N3CCN(C)CC3)cc21	-0.49% (inactive)
COc1ccc(CCNC(=O)C2CCCN(S(C)(=O)=O)C2)cc1OC (stereo not given)	-14% (inactive)
CCOC(=O)C1CCCN(c2c(NCCCN(C)c3ccccc3)c(=O)c2=O)C1 (stereo not given)	-9.14% (inactive)
CN1CCN(S(=O)(=O)c2cccc(C(=O)N(C)CC(=O)Nc3ccc(Cl)c(Cl)c3)c2)CC1	21% (inactive)
O=C(N/N=C/c1ccc(O)cc1O)c1ccc(NC(=O)C2CCCCC2)cc1	9.15% (inactive)
Cn1c(N)c(C(=O)COC(=O)C2CC(=O)N(Cc3ccccc3)C2)c(=O)n(C)c1=O (stereo not given)	-0.18% (inactive)
COc1ccc(NC(=O)c2sc(=O)n(Cc3ccccc3C#N)c2C)cc1OC	7.52% (inactive)
O=C(Oc1ccc(F)cc1C(=O)/C=C/c1cccs1)c1cccc([N+](=O)[O-])c1	-13.7% (inactive)
COc1ccccc1NC(=O)Nc1nnc(Cc2ccc(F)cc2)s1	3.85% (inactive)
COc1ccccc1C(CNc1ccc(S(=O)(=O)N2CCCC2)cc1[N+](=O)[O-])N(C)C (stereo not given)	23.9% (inactive)
C[C@H](NS(=O)(=O)c1ccc(Cl)cc1)C(=O)OCC(=O)NC(=O)Nc1ccc2c(c1)OCCO2	-39.7% (inactive)
O=c1[nH]c(=O)n(C2CC(O)C(CO)O2)cc1I (stereo not given)	23.1% (inactive)
COc1cccc(C(=O)CC(=O)C(=O)Nc2cccc([N+](=O)[O-])c2C)c1	-3.08% (inactive)
Cc1cc2[nH]c3c4ccccc4nc(C)c3c2cc1C	20.5% (inactive)
CCCCNS(=O)(=O)c1ccc(S(=O)(=O)NCc2ccncc2)cc1	16.5% (inactive)
Cc1cccc(Oc2sc(C(=O)c3ccccc3)c(N)c2C#N)c1	34.8% (inactive)

These molecules were tested on transactivating tegument protein VP16 (Human herpesvirus 1), Gal4-VP16 luciferase reporter (assay: VP16 transactivation inhibitors, counter-screen for SRC3 inhibitor project, cell-based, luminescence, high throughput (AID 588794)). Details: mammalian cells, VP16-driven luciferase reporter luminescence; at 3.6 µM; active compounds read high.

Structure (SMILES)	inhibition
CCN(CC)c1ccc(/C=N/NC(=O)c2ccc3nc[nH]c3c2)c(O)c1	50.6% (active)
COCCN(CCOC)S(=O)(=O)c1ccc(C(=O)Nc2nc3c(s2)CCc2ccccc2-3)cc1	0.01% (inactive)
Cc1cccc(OC(=O)NCCOC(=O)N(O)c2ccc(Cl)cc2)c1	-5.77% (inactive)
CCCCN(CCCC)C(=O)CSc1nnc(-c2cc(OC)c(OC)c(OC)c2)o1	4.79% (inactive)
CC(=O)c1c(C)[nH]c(C(=O)CSc2nc3ccccc3n2C)c1C	11.8% (inactive)
CCOC(=O)c1c(-c2ccccc2)oc2ccc(O)c(CN3CCOCC3)c12	4.57% (inactive)
O=C(N/N=C\c1c(O)ccc2ccccc12)c1ccc(Cn2cccn2)o1	39.5% (active)
Cc1nnsc1-c1onc(C)c1C(=O)Nc1cc(Cl)cc(Cl)c1	13.8% (inactive)
COc1cccc(-c2csc3ncnc(Sc4nnnn4C)c23)c1	21.9% (inactive)
COc1ccccc1N1CCN(C(=O)C2CCCN(S(=O)(=O)c3ccc4c(c3)CCCN4C(C)=O)C2)CC1 (stereo not given)	8.25% (inactive)
Cc1cc(C)nc(/N=C(\N)Nc2ccccc2-c2ccccc2)n1	13.4% (inactive)
C=CC[C@@H](CC(=O)NCCO)C(=O)NC[C@H](OC(=O)[C@@H](CC=C)Cc1ccc(F)cc1)c1ccccc1	2.08% (inactive)
c1csc(Cc2nn3c(-c4ccncc4)nnc3s2)c1	20.8% (inactive)
COc1ccc(-n2c(C)cc(C(=O)COc3ccc(C)nc3[N+](=O)[O-])c2C)cc1	10.7% (inactive)
COc1ccc(C(=O)Nc2ccc(N3CCN(C(=O)c4ccccc4C)CC3)cc2)cc1	25.1% (inactive)
CCCOc1cccc(C(=O)Nc2cc(NC(=O)c3ccco3)ccc2OC)c1	2.92% (inactive)
CCOC(=O)N1CCC(NC(=O)C2CCCN(Cc3nc(-c4ccc(CC)cc4)oc3C)C2)CC1 (stereo not given)	33.9% (active)
Cc1cccc(N2C(=O)c3cccnc3C2=O)c1	-4.38% (inactive)
Cc1ccc(S(=O)(=O)Nc2ccc3c(c2)OCCO3)cc1C	-2.28% (inactive)
CCCCc1nc2ccccc2c(N)c1CCC (tested in a mixture with another compound)	9.99% (inactive)

Structure (SMILES)	inhibition
COc1cccc(/C=N/Nc2ncnc(Cl)c2N)c1O	71.7% (active)
CCCn1c(C)cc(C(=O)COc2ccc(C)nc2[N+](=O)[O-])c1C	6.56% (inactive)
CC1(C)CC(=O)C=C(C#CC2(O)CCCCC2)C1	1.31% (inactive)
O=C(NCc1ccc(Cl)cc1)c1cccc(NC(=O)c2ccccc2)c1	26.9% (inactive)
CCn1cc(C(=O)NCc2ccccn2)c(=O)c2cc(F)c(N3CCN(C)CC3)cc21	3.18% (inactive)
COc1ccc(CCNC(=O)C2CCCN(S(C)(=O)=O)C2)cc1OC (stereo not given)	-3.27% (inactive)
CCOC(=O)C1CCCN(c2c(NCCCN(C)c3ccccc3)c(=O)c2=O)C1 (stereo not given)	-3.6% (inactive)
CN1CCN(S(=O)(=O)c2cccc(C(=O)N(C)CC(=O)Nc3ccc(Cl)c(Cl)c3)c2)CC1	17.9% (inactive)
O=C(N/N=C/c1ccc(O)cc1O)c1ccc(NC(=O)C2CCCCC2)cc1	10.4% (inactive)
Cn1c(N)c(C(=O)COC(=O)C2CC(=O)N(Cc3ccccc3)C2)c(=O)n(C)c1=O (stereo not given)	-2.93% (inactive)
COc1ccc(NC(=O)c2sc(=O)n(Cc3ccccc3C#N)c2C)cc1OC	31.8% (active)
O=C(Oc1ccc(F)cc1C(=O)/C=C/c1cccs1)c1cccc([N+](=O)[O-])c1	-23.3% (inactive)
COc1ccccc1NC(=O)Nc1nnc(Cc2ccc(F)cc2)s1	9.25% (inactive)
COc1ccccc1C(CNc1ccc(S(=O)(=O)N2CCCC2)cc1[N+](=O)[O-])N(C)C (stereo not given)	24.9% (inactive)
C[C@H](NS(=O)(=O)c1ccc(Cl)cc1)C(=O)OCC(=O)NC(=O)Nc1ccc2c(c1)OCCO2	-25.8% (inactive)
O=c1[nH]c(=O)n(C2CC(O)C(CO)O2)cc1I (stereo not given)	11.8% (inactive)
COc1cccc(C(=O)CC(=O)C(=O)Nc2cccc([N+](=O)[O-])c2C)c1	-1.84% (inactive)
Cc1cc2[nH]c3c4ccccc4nc(C)c3c2cc1C	33.8% (active)
CCCCNS(=O)(=O)c1ccc(S(=O)(=O)NCc2ccncc2)cc1	25.1% (inactive)
Cc1cccc(Oc2sc(C(=O)c3ccccc3)c(N)c2C#N)c1	5.81% (inactive)
